PubChem BioAssay AID624330 (Southern Research Specialized Biocontainment Screening …, 2012)
The whole screen tested about 340,000 compounds, of which about 2,100 (0.62%) were called active.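 The calls were made as follows: active = first-screen hits whose inhibition reached a set limit at any dose in the follow-up dose series; inconclusive = inhibition above the set first-screen limit but never retested; inactive = the rest.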 These entries were drawn from the full list. Results with a measured potency or affinity are listed apart.

Each molecule was assayed against Rac GTPase-activating protein 1 (Homo sapiens) (UniProt Q9H0H5) (assay: MgcRacGAP GTPase-activating activity inhibitors, confirmation, biochemical, ADP Hunter fluorescence, primary and confirmatory (AID 624330;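 also: fluorescence reports GDP produced by GAP-driven GTP hydrolysis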)). Conditions: MgcRacGAP-stimulated Rac1 GTP hydrolysis, at 30 µM, stronger effect = higher value, GST-tagged Rac1 F28L mutant substrate.
Rac GTPase-activating protein 1 (Homo sapiens), sequence (Q9H0H5 whole entry, looked up): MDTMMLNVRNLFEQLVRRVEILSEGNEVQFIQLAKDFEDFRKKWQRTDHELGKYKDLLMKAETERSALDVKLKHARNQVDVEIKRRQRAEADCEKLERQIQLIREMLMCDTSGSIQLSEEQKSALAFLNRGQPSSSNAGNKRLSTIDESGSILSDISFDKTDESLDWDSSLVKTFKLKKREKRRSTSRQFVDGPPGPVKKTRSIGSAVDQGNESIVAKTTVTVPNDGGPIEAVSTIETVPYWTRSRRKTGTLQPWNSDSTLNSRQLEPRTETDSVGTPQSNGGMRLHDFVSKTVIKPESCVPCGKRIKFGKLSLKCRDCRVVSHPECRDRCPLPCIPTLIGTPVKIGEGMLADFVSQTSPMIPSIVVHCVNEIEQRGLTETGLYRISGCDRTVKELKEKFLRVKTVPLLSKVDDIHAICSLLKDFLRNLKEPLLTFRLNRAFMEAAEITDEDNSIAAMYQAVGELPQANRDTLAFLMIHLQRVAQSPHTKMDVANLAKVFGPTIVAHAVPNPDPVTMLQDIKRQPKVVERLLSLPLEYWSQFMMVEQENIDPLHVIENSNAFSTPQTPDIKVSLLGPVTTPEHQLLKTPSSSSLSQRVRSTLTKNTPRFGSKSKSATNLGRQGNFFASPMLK

inhibition, inactive:
Cc1cc(C)c(C#N)c(Sc2ccc(N)cc2)n1 8.38%
COc1ccccc1CN1CC(C(=O)NCc2cnn(C)c2)CCC1=O (stereo not given) 5.74%
COc1cc(CNCc2ccco2)cc(OC)c1O 6.83%
COc1cccc(CNCc2cccc(OC)c2O)c1O -13.3%
CCOC(=O)c1ccccc1NC(=O)COC(=O)c1ccc(OCC(=O)N2CCOCC2)c(OCC)c1 4.78%
Cc1ccc(N(CC(=O)N2CCc3ccccc32)S(=O)(=O)c2cccs2)cc1 1.58%
COc1ccccc1OCC#CCNC1CCCCC1C (stereo not given) 22.6%
CCN1CCN(CC#CCOc2ccccc2OC)CC1 29.8%
COc1ccc(OCC#CCn2ccnc2)cc1 -14.9%
COc1ccccc1OCC#CCSc1ncccn1 7.44%
CC1CC(C)CN(S(=O)(=O)c2ccc(C(=O)Nc3sccc3C(N)=O)cc2)C1 (stereo not given) 3.38%
O=C(Cn1c(=O)cnc2ccccc21)Nc1cc(Cl)ccc1N1CCOCC1 -4.21%
CCN(CC(=O)Nc1ccc(OC)cc1)CC(=O)Nc1sc2c(c1C(=O)OC)CCCC2 3.58%
CCCC(=O)NC1=C(Cl)C(=O)c2ccccc2C1=O 24.7%
CCC(=O)Nc1c(C)cc(C)cc1Cl 12.3%
Cc1cccc(NC(=O)CN2CCN(C(=O)CN3C(=O)NC4(CCCCC4C)C3=O)CC2)c1C (stereo not given) 7.46%
CCN(CC)c1ccc(/C=N/Nc2nc(C)cc(=O)[nH]2)c(O)c1 22.4%
CCN(CC)c1ccc(/C=N/Nc2ccc(C)cc2)c(O)c1 11.6%
CCN(CC)c1ccc(/C=N/Nc2ccccc2)c(O)c1 5.91%
CCN(CC)c1ccc(/C=N/NC(=O)c2ccco2)c(O)c1 9.97%
CCN(CC)c1ccc(/C=N/NC(=O)c2ccoc2C)c(O)c1 2.9%
CCN(CC)c1ccc(/C=N/NC(=O)Cc2cccs2)c(O)c1 -34.9%
CCOC(=O)N/N=C/c1ccc(F)cc1F 3.61%
CCN(CC)c1ccc(/C=N/NC(=S)NCc2ccccc2)c(O)c1 12.5%
CCOc1ccc(N(CC(=O)Nc2cc(Cl)ccc2C)S(C)(=O)=O)cc1 -0.16%
CCOc1ccc(CC(=NCCO)C2=C(O)CC(C)(C)CC2=O)cc1OCC 2.19%
Cn1c(=O)oc2cc(S(=O)(=O)NCCN3CCc4ccccc4C3)ccc21 -3.64%
CCN(CC)C(=O)CN1C(=O)C(=O)c2ccccc21 6.56%
Nc1ccn(CCCN2CCN(Cc3cccc4ccccc34)CC2)c(=O)n1 19.7%
Cc1ccccc1N1CCN(C(=O)NCc2cccc(Cl)c2)CC1 2.37%
Cc1ccc(S(=O)(=O)N2CCC(C(=O)NC3CCCCC3C)CC2)cc1 (stereo not given) 17.3%
O=C(c1ccc(Cn2c(=O)[nH]c3ccccc3c2=O)cc1)N1CCN(c2ccccc2)CC1 -4.78%
CC(NC(=O)CCC(=O)NC(C)C1COc2ccccc2O1)C1COc2ccccc2O1 (stereo not given) 6.94%
CCOC(=O)CCNCC1COc2ccccc2O1 (stereo not given) 0.26%
COc1ccc2nc(NC(=O)CN(C)S(=O)(=O)c3cccs3)sc2c1 2.51%
Cc1c(C(=O)NC2CC(=O)N(c3ccc4c(c3)OCCO4)C2)cccc1[N+](=O)[O-] (stereo not given) 10.5%
O=S(=O)(Nc1ccc(-c2ccc(NS(=O)(=O)c3ccccc3)cc2)cc1)c1ccccc1 -20.9%
COc1ccc(NC(=O)/C(Cl)=C(/Cl)S(=O)(=O)Cc2ccccc2)cn1 25.6%
COc1ccc(CS(=O)(=O)/C(Cl)=C(/Cl)C(=O)Nc2ccc(OC)nc2)cc1 19.4%
COc1ccc(NC(=O)C(Cl)=C(Cl)Cl)cn1 6.63%
COc1ccc(NC(=O)Cc2ccccc2)cn1 3.42%
CC(C)(C)c1nnc2cccc(Cl)n12 0.67%
CCN1C(=O)[C@H]2[C@@H](c3ccc(-c4ccc(C(C)=O)cc4)c(OC)c3)N3CCCC[C@@]3(C(=O)OC)[C@H]2C1=O 5.29%
CCc1cc(=O)oc2cc(OC(C)C(=O)NCc3ccccn3)ccc12 (stereo not given) 7.67%
C/C(=N\NC(=O)c1ccc(NS(=O)(=O)c2cccs2)cc1)c1ccc(C(C)(C)C)cc1 8.43%
COCCNCc1ccccc1 -2.56%
COCCNc1nc(CSc2ccccc2)nc2sc(C)c(C)c12 8.51%
Cc1cc(C)cc(NC(=S)N2CCC(NC(=O)c3ccc(F)cc3)CC2)c1 4.86%
CCOc1ccc(NC(=O)C(NC(=O)C2CCC(C)CC2)C(C)C)cc1 (stereo not given) 8.67%
COc1cc(-c2cc(-c3ccc(F)cc3)nc(N)c2C#N)ccc1O 40.9%
COc1cc(/C=C(\C#N)c2[nH]nc(N)c2C#N)cc(OC)c1O 0.59%
CCOc1cc(-c2cc(-c3ccc(C)cc3)nc(N)c2C#N)ccc1O 16.3%
CCOc1cc(-c2cc(-c3ccccc3)nc(N)c2C#N)ccc1O 38.4%
COc1ccc(-c2cc(-c3ccc(O)cc3)nc(N)c2C#N)cc1OC 11.9%
CCCc1cc(-c2ccc(O)c(OCC)c2)c(C#N)c(N)n1 -0.99%
CCN(CC(=O)Nc1ccc(C#N)cc1)CC(=O)Nc1ccc2c(c1)OCCO2 4.07%
CCNC(=O)N1CCC(n2nccc2NC(=O)CCCc2ccccc2)CC1 6.88%
COc1ccccc1OCCC(=O)Nc1ccc2c(c1)OCO2 2.43%
C=CC[N+](C)(C)CCN1C(=O)C2C(c3ccccc3)C=CC(c3ccccc3)C2C1=O (stereo not given) -0.41%
C=CCC(NCc1ccco1)c1ccc(OC)c(OC)c1 (stereo not given) -6.08%
O=C(Oc1ccc2c(c1)OCC2=O)c1ccccc1 0.9%
O=c1oc(-c2cccc(S(=O)(=O)N3CCOCC3)c2)nc2ccccc12 13.7%
Cc1cccc(NC(=S)NC(=O)/C=C/c2ccccc2)n1 -2.63%
CC(C)(C)c1ccc(C(=O)NCC(=O)N2CCC3(CC2)NCCc2[nH]cnc23)cc1 11%
O=C(N/N=C\c1ccccc1)c1ccccc1-n1cccc1 6.39%
CCOc1cc(/C=N/NC(=O)c2cc(C)n(-c3ccc(F)cc3)c2C)ccc1O 16.4%
O=C(N/N=C\c1ccc(O)c([N+](=O)[O-])c1)c1ccccc1-n1cccc1 -4.94%
Cc1cccc(/C=N\NC(=O)c2ccccc2-n2cccc2)c1 5.46%
O=C(COc1ccccc1-c1ccccc1)N/N=C/c1ccc2ccccc2c1 6.35%
COc1cc(/C=N/NC(=O)c2ccccc2O)ccc1OCC(=O)Nc1ccccc1 14.4%
O=C(N/N=C/c1ccc(Br)cc1)c1ccccc1-n1cccc1 10.6%
O=C(N/N=C/c1ccc[nH]1)c1ccccc1OCc1ccc(F)cc1 9.06%
CC(=O)c1cccc(S(=O)(=O)NC2CCCCCC2)c1 1.69%
COc1ccc(C(C(=O)NC2CCCCC2)N(Cc2ccco2)C(=O)c2ccccn2)c(OC)c1 (stereo not given) 10.7%
CCCN(CCC)C(=O)c1ccc2c(c1)S(=O)(=O)c1ccccc1C2=O 6.12%
NC(=S)Nc1ccc(S(=O)(=O)c2ccc(NC(N)=S)cc2)cc1 10.8%
CC1(C)C(=O)OC(c2c3ccccc3cc3ccccc23)C(C)(C)C1=O (stereo not given) 1.71%
CC(NS(=O)(=O)c1cccc(S(=O)(=O)c2ccccc2)c1)C(=O)O (stereo not given) -5.11%
CCOC(=O)N1CCN(C(=O)c2cccc(S(=O)(=O)Nc3ccc(F)cc3)c2)CC1 4.83%
CCOC(=O)C1CCN(c2c(N3CCCC(C(=O)OCC)C3)c(=O)c2=O)CC1 (stereo not given) 4.65%
CN(C)CCNC(=O)c1onc(CSc2nc3ccccc3[nH]2)c1C(=O)NCCN(C)C 17.3%
Brc1ccc(-c2ccc(/C=N/Nc3nc4ccccc4[nH]3)o2)cc1 3.17%
COCCNC(=O)/C(C#N)=C/c1ccc(C(=O)O)cc1 0.25%
COc1cccc(C(=O)N2CCn3c2nc2ccccc23)c1 8.54%
O=C(Nc1nnc(C2CCCCC2)s1)C1CC(=O)N(c2ccc(F)cc2)C1 (stereo not given) 3.31%
COc1ccc(NC(=O)CSc2ccc3ccccc3c2)cc1S(=O)(=O)N1CCCCC1 8.21%
Cc1ccc2nc(C)cc(N/N=C/c3cccc(O)c3)c2c1 14.1%
COc1ccc(/C=N/Nc2cc(C)nc3ccccc23)cc1 14.7%
COc1cccc2c(N/N=C/c3ccc(O)c(O)c3)cc(C)nc12 27.1%
COc1cccc2c(N/N=C/c3ccccc3)cc(C)nc12 11%
N#Cc1nc(COc2ccc(F)cc2)oc1N1CCC(Cc2ccccc2)CC1 0.56%
N#Cc1ccc(N/N=C/c2ccccc2)c([N+](=O)[O-])c1 2.61%
Cc1sc(NC(=O)c2ccc(F)cc2)c(CN2CCCCCC2)c1C 13.7%
CCn1c(CC(=O)Nc2ccc(Cl)c(Cl)c2)nnc1SCc1ccc(Cl)cc1 11.6%
Cc1sc2ncn(CC(=O)N3CCCCC3)c(=O)c2c1C 6.45%
